Bioassay records as filed in PubChem BioAssay.
An excerpt weighted towards active compounds, which were near 11% of everything screened.
Luciferase inh: Photinus pyralis luciferase inhibition; purified P. pyralis luciferase, luminescence, biochemical; AID 1347043; 76,000 compounds, 2.5% hits; P08659; Potency, µM (highest dose often 115 µM), most hits filed as inhibitors; also: nearly all actives have a fitted effect of over 65% in size
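Biochemical qHTS: compound (6-point titration) added to 10uM D-luciferin plus 10uM ATP in Tris acetate pH 7.5 buffer with Mg, Tween-20 and BSA, then purified enzyme at 10nM; light output imaged.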
3T3 cytotox: NIH 3T3 cell cytotoxicity; NIH 3T3 viability, CellTiter-Glo ATP luminescence, 48-72 h; Potency, µM (titrated, usually from 96.7 µM), inactives show at the top dose activity change, negative = cytotoxicity, actives largely listed as inhibitors; 94,000 compounds, 4.3% hits; AID 1345082; also: nearly all actives have a fitted effect of over 55% in size
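Viability of NIH 3T3 cells after 48 or 72 hr compound treatment at 37 °C was assessed by CellTiter-Glo, with luminescence imaged following a 10 min room-temperature step.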
HEK cytotox: kills HEK 293 cells; HEK 293 viability, ATP luminescence (CellTiter-Glo), 48-72 h; Potency, µM (highest dose often 115 µM), inactives show at the highest dose activity change, negative = cytotoxicity, hits mostly inhibitors; 94,000 compounds, 6.6% hits; also: nearly all actives have a fitted effect of over 60% in size
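ATP-coupled CellTiter-Glo luminescence served as viability read-out, recorded 10 min after reagent addition at room temperature. HEK 293 cells, 250 cells/well, had been incubated with pintool-transferred compound for 48 or 72 hr at 37 degree Celsius.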
hNpr1 antagonist: human Npr1 receptor antagonism; P16066; HEK293 hNpr1 GloSensor cGMP, ANP-stimulated luminescence; Potency, µM (doses to about 46.3 µM), inactives show at the top dose activity change, negative = inhibition, actives largely listed as inhibitors; 76,000 compounds, 1.6% hits; AID 1347048; calls by dose curve; also: nearly all actives have a fitted effect of over 60% in size
Target sequence (P16066 whole entry, looked up): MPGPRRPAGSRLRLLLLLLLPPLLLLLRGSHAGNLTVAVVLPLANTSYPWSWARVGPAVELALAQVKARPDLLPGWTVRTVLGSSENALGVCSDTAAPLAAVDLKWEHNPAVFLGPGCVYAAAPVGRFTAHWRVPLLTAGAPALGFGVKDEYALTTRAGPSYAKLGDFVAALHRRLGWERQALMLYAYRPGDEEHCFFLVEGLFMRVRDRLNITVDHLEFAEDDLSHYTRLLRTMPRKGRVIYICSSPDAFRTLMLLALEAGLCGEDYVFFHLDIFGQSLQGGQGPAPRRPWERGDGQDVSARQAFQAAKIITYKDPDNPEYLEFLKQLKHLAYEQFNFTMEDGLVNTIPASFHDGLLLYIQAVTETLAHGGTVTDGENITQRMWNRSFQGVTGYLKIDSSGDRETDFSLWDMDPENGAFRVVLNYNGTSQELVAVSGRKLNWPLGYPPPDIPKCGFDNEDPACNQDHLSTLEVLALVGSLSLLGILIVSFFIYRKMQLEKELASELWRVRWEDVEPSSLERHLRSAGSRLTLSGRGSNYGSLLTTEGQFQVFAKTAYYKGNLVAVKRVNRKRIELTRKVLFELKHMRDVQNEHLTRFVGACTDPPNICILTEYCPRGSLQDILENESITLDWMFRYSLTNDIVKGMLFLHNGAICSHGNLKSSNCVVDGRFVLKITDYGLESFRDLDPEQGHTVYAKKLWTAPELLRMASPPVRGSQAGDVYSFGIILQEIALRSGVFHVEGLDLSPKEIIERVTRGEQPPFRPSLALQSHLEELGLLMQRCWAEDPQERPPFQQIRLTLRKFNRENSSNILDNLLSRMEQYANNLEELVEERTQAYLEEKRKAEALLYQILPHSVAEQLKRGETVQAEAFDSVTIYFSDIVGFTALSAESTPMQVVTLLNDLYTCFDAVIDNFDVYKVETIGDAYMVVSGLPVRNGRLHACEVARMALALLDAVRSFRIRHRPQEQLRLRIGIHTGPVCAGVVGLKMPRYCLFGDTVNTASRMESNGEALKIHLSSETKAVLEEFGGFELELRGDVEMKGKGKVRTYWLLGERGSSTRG
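Compound pre-incubated 30 min at room temperature on GloSensor-loaded HEK293 cells stably carrying hNpr1 and the pGS-40F cGMP biosensor. Stimulation uses hNppA at 0.1 nM final; luminescence is taken at baseline and 20 min post-agonist.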
* hit, by the source's call; i = inactive; ? = inconclusive; . = no result given; [ ] = remark or other dose. Unless noted, calls follow the shape of the dose curve; as a rule, active = well fitted curve in the direction sought with a large enough effect; inconclusive = small, poorly fitted or top-dose-only effect, or another doubt; inactive = no such curve, though single readings can be large; an effect the other way counts as inactive or inconclusive. % is scaled to controls: 0 for no effect and ±100 for the full control effect; potency is read from the fitted curve at half-maximal effect.

SMILES	Luciferase inh	3T3 cytotox	HEK cytotox	hNpr1 antagonist
O=C(CNC(=O)c1cccc(-c2ccc(C(F)(F)F)cc2)c1)NCCc1ccccc1	.	-14%	?	.
Clc1ccc(CCNc2ncncn2)c(Cl)c1	i	?	40µM*	?
c1ccc(-c2noc(-c3cncnc3N3CCN(C4CCCCC4)CC3)n2)cc1	i	-25%	?	-2%
COCc1ccc2c(c1)c(OC(C)(C)C(=O)N1CCOCC1)nn2Cc1cccc(OC)c1	i	4µM*	-29%	4%
COc1ccc(-c2cccc(C(=O)N3CCC(NC(=O)Nc4ccc(Cl)cc4)CC3)c2)nn1	.	25µM*	45µM*	.
CNC(=O)N1CCC(C2CCN(C(=O)c3ccc(Cl)s3)C2)CC1 (centres undefined)	i	-2%	-6%	5%
COCCN1C[C@H]2CN(C)c3ccccc3[C@@H]2N(C(=O)c2ccc(C)cc2)CCC1=O	.	-28%[46.1 µM]	?	.
CN(Cc1cccnc1)c1ccc2ncc(Nc3cccc(N[S+](C)(=O)[O-])c3)n2n1	i	?	-15%[172 µM]	-3%[70.6 µM]
Cc1nn(-c2ccccc2)c2c1C(C1CC1)N(C1CCCN([S+](=O)([O-])c3cccc(C(F)(F)F)c3)C1)C2=O (centres undefined)	.	-7%	3%	.
Cc1nn(CCC#N)c(C)c1[C@@H]1C=C[C@@H](NC(=O)NCc2ccccc2)C1	i	-27%[174 µM]	-7%[172 µM]	1%[70.6 µM]
CC(C)C[C@@H]1N[C@H](C(=O)NC(C)C)Cc2cn(Cc3ccncc3)c3cccc1c23	i	32µM*	?	?
COc1ccc(CC(=O)N2CCc3cn(C)c4cccc(c34)C2)cc1	i	?	?	4%
COc1ncc(-c2ccnc(-c3nnc(C)n3CCN3CCOCC3)c2)cn1	i	?	0%[172 µM]	7%[70.6 µM]
O=C(NCc1ccccc1Cl)[C@@H]1CCCN1c1nccc(Nc2ccccc2Cl)n1	.	-30%	-36%	.
O=C1OC[C@@H]2CCN(Cc3ccccc3Cl)Cc3ccc(F)cc3N12	i	-24%[174 µM]	71µM*	-2%[70.6 µM]
N#Cc1cccc(CN2CCc3nc(C(=O)NCc4ccncc4)oc3CC2)c1	i	-26%[138 µM]	?	-26%[70.6 µM]
Cc1ccc(NC(=O)N2CCc3c(c4ccccc4n3CC3CC3)C2)cc1	14µM*	25µM*	?	-26%
O=C(NC1CCNCC1)C1CCCN(c2nc(-c3ccccc3)nc3c2CCC3)C1 (centres undefined)	i	40µM*	?	0%
COc1ccc(C(=O)N2CCCC(n3cc(-c4nc(-c5ccccc5)no4)nn3)C2)cc1 (centres undefined)	?	?	28µM*	?
CN(C)c1cccc(-c2cnc(Nc3cccc(N[S+](C)(=O)[O-])c3)c3c2CCO3)c1	?	?	20µM*	?
C[C@@]12CO[C@H](c3ccccc3)C[C@@H]1C[C@@H](N1CCN(CC3CC3)CC1)C2	.	-29%	?	.
Cc1ccc(C)c(S(=O)(=O)N2c3ccccc3CC2c2nc(C(C)C)no2)c1 (centres undefined)	.	?	14µM*	.
COc1cc(OC)cc(C(=O)N2CCC(Cc3nc(-c4cnccn4)no3)CC2)c1	i	-21%	15%	9%
CCCC(=O)N1Cc2ccccc2CC2(CCN(Cc3cccnc3)C2)C1 (centres undefined)	.	-21%	-22%	.
CCOc1ccccc1NC(=O)Cn1c(N(C)Cc2ccccc2)nc(C)cc1=O	i	?	35µM*	-13%
SMILES	Luciferase inh	3T3 cytotox	HEK cytotox	hNpr1 antagonist
Cc1nn(-c2ccc(C(F)(F)F)cc2)c(C)c1[C@@H]1C=C[C@@H](NC(=O)c2cccs2)C1	?	28µM*	?	-11%[70.6 µM]
O=C(NC1CCCN(c2cc(-c3ccccc3)[nH]n2)C1)c1ccc2cc[nH]c2c1 (centres undefined)	14µM*	?	?	?
O=C(NCc1cccc(Cl)c1)C1CCN(C(=O)c2ncn3c2COC(c2ccc(F)cc2)C3)CC1 (centres undefined)	25µM*	1%	14%	3%
Cc1ccc(-c2ccc3nnc(CNC(=O)c4ccc(F)cc4)n3n2)cc1	i	-17%	?	1%
Cc1nn(-c2ccc(F)cc2)c(Oc2ccccc2F)c1CCC(=O)N1CCCC1	i	28µM*	35µM*	-10%
CCN1C(=O)CCC2(C(=O)NC3CCCC3)CCCC=C12 (centres undefined)	i	-8%	-19%	3%
CCC(CC)NC(=O)CCC1CCN(C(=O)c2ccccc2)CC1	25µM*	-7%	-8%	2%
Cc1ccc(Nc2ccnc(N3CCC(NC(=O)c4ccccc4Cl)CC3)n2)cc1	.	40µM*	45µM*	.
COc1ccc(CN2CCc3oc(C)c(C(=O)N4CCCCCC4)c3C2)cc1	i	?	?	-14%
COCCn1c(=O)c(C(=O)NCC(F)F)nc2cccnc21	.	2%[138 µM]	1%[172 µM]	.
CC(C)Oc1ccc(CNC(=O)c2ccc(Cn3ccn4nc5c(c4c3=O)CCCC5)cc2)cc1	i	?	35µM*	?
Cc1cc2c(-c3ccccc3O)nc(-c3c(C)noc3C)cc2[nH]1	i	?	?	7%[70.6 µM]
O=C(c1ccc(Cl)cc1)N1CCC(Cc2nc(-c3cnccn3)no2)CC1	i	25µM*	?	?
O=C1NC(=NC2CCCC2)C2(CCN(Cc3ccncc3)C2)N1c1cccnc1 (centres undefined)	.	?	-14%	.
CC1=C[C@@H](CN(C)CCc2ccccn2)[C@H](C(C)C)C[C@H]1Cc1nnc(-c2ccncc2)o1	i	?	79µM*	1%
Cc1cc(C)cc(-c2ccc(CN3CCCC3C(=O)N3CCN(Cc4ccccc4)CC3)cc2)c1 (centres undefined)	.	13µM*	20µM*	.
COc1ccc(-c2nc(C3CC3)nc3c2CCN(Cc2cncs2)CC3)cc1	.	-22%	-28%	.
Cc1ccnc(NC(=O)C2CC(=O)N(c3n[nH]c4cccc(F)c34)C2)c1 (centres undefined)	i	?	28µM*	-6%
CCOc1ccc(NC(=O)Cn2ccn3nc4c(c3c2=O)CC(C)CC4)cc1 (centres undefined)	i	32µM*	40µM*	2%
COc1ccc(C(=O)N2CCN(C(=O)c3nnn4c3COC(c3ccc(F)cc3)C4)CC2)cc1 (centres undefined)	i	?	?	-16%
COC(=O)c1ccc2nc(C[C@@H]3C[C@@H](C(C)C)[C@H](CNC4CCN(C(C)=O)CC4)C=C3C)[nH]c2c1	i	?	?	1%
